Experimental data: the supplement of paper PMC10849652
The full data set covers some 8,800 targets. This sample favours those with a hit. About 0.5% of all pairs of compound and target were hits. A number with no mark means an inactive call.

Assays:
Experiment in all cases: log2 fold change, soluble protein after heating vs DMSO (PISA); higher = thermal stabilisation; K562 lysate, 10 uM; active = over 0.2 and 3.5 SD of the protein, either way, in both replicates (recomputed)
[1] = compound: CCCS(=O)(=O)Nc1ccc(F)c(C(=O)c2c[nH]c3ncc(-c4ccc(Cl)cc4)cc23)c1F [vemurafenib]
Outline: (§1)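 Quantification was by TMTpro 16plex LC-MS/MS with equalised channel sums, applied to the supernatant after 21,000xg for 90 min. Samples were crude K562 extract at 1 mg/mL protein in PBS pH 7.4 with 1 mM MgCl2, treated with 10 μM compound for 30 min, heated for 3 min across 48°C-58°C, pooled and brought to 0.5% NP-40 at 4°C. Values are log-two fold changes in thermal stability relative to solvent controls, from duplicates.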

[2] = compound: CCCS(=O)(=O)Nc1ccc(F)c(C(=O)c2c[nH]c3ncc(Cl)cc23)c1F
Outline: as §1

[3] = compound: CCN(CCCOc1ccc2c(Nc3cc(CC(=O)Nc4cccc(F)c4)[nH]n3)ncnc2c1)CCOP(=O)(O)O [barasertib]
Outline: as §1

[4] = compound: CC[C@@H]1C(=O)N(C)c2cnc(Nc3ccc(C(=O)NC4CCN(C)CC4)cc3OC)nc2N1C1CCCC1
Outline: as §1

[5] = compound: CC[C@@H]1C(=O)N(C)c2cnc(Nc3ccc(C(=O)N[C@H]4CC[C@H](N5CCN(CC6CC6)CC5)CC4)cc3OC)nc2N1C(C)C [volasertib]
Outline: as §1

[6] = compound: CCn1c(C(=O)N(C2CC2)C2CC2)cc2c3c(ncn3C)c(Nc3cc(C)n(C)n3)nc21
Outline: as §1

[7] = compound: CCn1cc(-c2ccnc3[nH]c(-c4cccc(CN(C)C)c4)cc23)c(-c2ccc(NC(=O)N(C)C)cc2)n1
Outline: as §1

[8] = compound: CN1CCC(CNc2ccc3ncc(-c4cccc(OC(F)(F)F)c4)n3n2)CC1
Outline: as §1

[9] = compound: CN1CCN(CCOc2cc(OC3CCOCC3)c3c(Nc4c(Cl)ccc5c4OCO5)ncnc3c2)CC1 [saracatinib]
Outline: as §1

[10] = compound: CN1CCN(c2nc(C3=C(c4c[nH]c5ccccc45)C(=O)NC3=O)c3ccccc3n2)CC1 [sotrastaurin]
Outline: as §1

UniProt P53396, sequence (P53396 whole entry, looked up): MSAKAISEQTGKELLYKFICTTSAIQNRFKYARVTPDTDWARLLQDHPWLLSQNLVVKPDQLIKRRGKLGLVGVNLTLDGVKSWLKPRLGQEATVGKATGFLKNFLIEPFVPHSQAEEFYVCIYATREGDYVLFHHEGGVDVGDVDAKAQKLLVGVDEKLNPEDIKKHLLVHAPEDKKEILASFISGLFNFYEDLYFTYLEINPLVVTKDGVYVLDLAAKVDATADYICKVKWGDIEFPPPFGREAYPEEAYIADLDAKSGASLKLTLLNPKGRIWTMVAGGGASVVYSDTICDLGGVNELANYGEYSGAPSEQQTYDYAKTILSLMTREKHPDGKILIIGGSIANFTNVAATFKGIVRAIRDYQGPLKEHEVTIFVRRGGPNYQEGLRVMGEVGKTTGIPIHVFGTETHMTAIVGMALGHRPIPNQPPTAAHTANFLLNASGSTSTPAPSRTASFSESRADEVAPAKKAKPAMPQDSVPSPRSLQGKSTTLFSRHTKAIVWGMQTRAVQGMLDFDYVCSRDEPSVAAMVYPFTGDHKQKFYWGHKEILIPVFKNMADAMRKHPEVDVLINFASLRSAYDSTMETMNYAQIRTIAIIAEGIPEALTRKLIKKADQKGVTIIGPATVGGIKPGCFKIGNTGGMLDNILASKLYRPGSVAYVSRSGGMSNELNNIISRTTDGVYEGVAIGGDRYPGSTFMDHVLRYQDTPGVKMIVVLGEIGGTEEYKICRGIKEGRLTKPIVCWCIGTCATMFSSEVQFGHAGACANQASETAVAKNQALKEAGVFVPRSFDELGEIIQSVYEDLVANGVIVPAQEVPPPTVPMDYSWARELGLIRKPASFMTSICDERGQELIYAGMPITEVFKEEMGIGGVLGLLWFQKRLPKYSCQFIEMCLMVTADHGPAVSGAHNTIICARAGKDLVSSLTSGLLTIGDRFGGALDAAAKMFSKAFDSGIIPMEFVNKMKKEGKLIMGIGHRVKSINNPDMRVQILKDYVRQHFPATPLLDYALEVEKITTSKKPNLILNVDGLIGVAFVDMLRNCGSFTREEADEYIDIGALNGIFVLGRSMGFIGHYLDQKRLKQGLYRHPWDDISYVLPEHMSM
UniProt O95870, sequence (O95870 whole entry, looked up): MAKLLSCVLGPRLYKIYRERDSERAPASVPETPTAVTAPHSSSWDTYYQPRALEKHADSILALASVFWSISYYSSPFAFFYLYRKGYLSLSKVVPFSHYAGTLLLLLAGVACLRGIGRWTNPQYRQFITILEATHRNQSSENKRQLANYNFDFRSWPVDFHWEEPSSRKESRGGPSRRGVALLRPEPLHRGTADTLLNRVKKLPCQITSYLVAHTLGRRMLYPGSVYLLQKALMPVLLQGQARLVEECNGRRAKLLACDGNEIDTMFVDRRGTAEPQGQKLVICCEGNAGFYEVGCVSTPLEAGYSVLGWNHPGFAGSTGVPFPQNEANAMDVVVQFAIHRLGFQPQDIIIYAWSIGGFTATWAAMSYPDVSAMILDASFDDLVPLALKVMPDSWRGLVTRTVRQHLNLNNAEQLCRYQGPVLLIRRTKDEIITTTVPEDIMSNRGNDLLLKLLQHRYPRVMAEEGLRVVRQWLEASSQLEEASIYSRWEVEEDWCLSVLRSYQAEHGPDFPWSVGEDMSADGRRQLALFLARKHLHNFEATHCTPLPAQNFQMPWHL
UniProt Q9UPW5, sequence (Q9UPW5 whole entry, looked up): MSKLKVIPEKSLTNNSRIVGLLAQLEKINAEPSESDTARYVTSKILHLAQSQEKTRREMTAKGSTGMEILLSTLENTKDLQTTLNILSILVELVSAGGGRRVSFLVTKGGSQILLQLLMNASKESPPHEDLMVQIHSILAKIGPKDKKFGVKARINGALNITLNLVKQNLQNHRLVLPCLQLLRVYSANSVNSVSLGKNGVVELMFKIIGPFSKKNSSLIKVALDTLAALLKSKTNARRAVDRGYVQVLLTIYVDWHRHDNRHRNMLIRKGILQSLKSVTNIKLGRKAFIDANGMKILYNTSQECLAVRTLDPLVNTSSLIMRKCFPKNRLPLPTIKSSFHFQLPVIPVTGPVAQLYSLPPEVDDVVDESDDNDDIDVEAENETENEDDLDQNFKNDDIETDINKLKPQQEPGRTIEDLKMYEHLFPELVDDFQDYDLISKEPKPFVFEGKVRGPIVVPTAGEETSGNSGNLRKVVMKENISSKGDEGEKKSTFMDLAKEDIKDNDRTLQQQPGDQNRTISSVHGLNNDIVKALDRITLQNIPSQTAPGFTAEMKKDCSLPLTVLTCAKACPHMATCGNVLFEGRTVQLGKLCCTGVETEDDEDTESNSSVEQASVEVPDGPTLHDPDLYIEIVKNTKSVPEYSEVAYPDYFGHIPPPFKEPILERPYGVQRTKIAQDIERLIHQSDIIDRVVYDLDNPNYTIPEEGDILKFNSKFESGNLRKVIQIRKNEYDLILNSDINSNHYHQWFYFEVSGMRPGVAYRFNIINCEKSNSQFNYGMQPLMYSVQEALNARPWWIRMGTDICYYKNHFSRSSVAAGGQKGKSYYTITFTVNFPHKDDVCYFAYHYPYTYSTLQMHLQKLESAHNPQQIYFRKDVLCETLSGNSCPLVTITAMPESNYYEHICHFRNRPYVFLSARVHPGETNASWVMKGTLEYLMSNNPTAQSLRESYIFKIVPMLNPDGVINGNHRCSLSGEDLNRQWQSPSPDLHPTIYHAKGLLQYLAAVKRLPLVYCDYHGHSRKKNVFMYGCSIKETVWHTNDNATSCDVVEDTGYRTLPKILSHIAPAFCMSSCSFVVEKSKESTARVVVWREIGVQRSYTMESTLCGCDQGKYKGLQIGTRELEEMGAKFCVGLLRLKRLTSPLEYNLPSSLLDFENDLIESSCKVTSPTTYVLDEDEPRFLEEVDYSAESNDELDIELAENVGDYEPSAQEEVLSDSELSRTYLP
UniProt Q9H1I8, sequence (Q9H1I8 whole entry, looked up): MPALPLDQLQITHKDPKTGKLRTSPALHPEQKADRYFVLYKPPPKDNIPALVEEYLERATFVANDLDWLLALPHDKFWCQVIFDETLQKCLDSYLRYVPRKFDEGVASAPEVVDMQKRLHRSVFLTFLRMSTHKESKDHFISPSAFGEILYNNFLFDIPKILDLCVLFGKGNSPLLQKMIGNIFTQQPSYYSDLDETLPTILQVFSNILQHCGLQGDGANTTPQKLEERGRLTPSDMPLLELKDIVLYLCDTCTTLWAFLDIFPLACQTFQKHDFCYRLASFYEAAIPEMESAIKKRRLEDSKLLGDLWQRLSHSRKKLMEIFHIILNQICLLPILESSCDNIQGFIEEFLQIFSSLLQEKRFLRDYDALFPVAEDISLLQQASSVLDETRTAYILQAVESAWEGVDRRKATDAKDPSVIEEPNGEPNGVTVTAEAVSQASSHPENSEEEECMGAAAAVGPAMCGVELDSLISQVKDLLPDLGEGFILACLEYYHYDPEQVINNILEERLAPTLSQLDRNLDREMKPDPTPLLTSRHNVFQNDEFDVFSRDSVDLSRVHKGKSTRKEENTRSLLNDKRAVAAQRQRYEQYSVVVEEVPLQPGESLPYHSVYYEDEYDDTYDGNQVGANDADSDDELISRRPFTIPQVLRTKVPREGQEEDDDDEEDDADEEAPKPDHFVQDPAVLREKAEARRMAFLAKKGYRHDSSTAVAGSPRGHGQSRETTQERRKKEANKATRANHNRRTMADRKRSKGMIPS
UniProt Q9NP73, sequence (Q9NP73 whole entry, looked up): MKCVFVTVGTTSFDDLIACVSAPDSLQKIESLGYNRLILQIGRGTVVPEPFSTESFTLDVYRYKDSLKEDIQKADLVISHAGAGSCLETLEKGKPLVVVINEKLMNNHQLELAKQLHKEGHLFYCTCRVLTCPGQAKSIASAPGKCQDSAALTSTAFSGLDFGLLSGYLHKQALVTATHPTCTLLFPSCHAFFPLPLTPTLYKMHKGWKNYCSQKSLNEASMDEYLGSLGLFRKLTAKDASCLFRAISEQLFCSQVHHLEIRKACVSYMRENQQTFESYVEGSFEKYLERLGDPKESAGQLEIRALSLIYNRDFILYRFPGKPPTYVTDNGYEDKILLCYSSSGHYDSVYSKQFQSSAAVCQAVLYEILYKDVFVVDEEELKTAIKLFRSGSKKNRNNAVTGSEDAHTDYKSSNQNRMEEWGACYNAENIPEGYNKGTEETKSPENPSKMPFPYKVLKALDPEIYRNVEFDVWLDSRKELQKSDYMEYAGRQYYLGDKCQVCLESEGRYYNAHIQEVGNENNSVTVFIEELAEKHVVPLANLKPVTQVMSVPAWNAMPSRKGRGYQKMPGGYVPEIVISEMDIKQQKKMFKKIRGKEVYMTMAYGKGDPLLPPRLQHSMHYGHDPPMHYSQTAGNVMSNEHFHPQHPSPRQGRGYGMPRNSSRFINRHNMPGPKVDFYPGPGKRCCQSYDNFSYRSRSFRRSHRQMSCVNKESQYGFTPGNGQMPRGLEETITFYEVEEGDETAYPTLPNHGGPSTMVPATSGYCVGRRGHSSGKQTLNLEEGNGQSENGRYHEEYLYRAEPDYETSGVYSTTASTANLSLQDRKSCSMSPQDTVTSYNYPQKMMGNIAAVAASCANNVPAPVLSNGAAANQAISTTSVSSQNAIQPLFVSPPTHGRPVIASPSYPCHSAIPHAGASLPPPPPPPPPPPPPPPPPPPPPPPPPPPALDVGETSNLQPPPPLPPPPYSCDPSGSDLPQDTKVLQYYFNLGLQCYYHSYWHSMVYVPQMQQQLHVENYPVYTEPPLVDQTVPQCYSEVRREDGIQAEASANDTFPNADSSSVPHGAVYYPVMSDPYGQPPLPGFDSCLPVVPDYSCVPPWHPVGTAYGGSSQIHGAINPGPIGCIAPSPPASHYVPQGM
UniProt P27144, sequence (P27144 whole entry, looked up): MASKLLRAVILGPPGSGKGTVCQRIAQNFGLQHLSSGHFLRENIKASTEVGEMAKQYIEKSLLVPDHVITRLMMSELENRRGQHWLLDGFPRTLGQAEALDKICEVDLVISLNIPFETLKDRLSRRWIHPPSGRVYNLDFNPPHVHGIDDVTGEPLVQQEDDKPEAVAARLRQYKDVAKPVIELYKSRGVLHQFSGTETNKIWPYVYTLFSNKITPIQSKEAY

Row | Target | log2 fold change [1] | log2 fold change [2] | log2 fold change [3] | log2 fold change [4] | log2 fold change [5] | log2 fold change [6] | log2 fold change [7] | log2 fold change [8] | log2 fold change [9] | log2 fold change [10]
1 | AGTPBP1 (UniProt Q9UPW5) | 0.151 | 0.075 | -0.223 | 0.036 | -0.089 | -0.013 | 0.013 | -0.409 (active) | 0.108 | -0.126
2 | ANKRD30B (UniProt Q9BXX2) | 0.136 | 0.024 | 0.047 | 0.012 | 0.003 | -0.055 | -0.755 (active) | 0.281 | 0.04 | –
3 | ACADM isoform 2 (UniProt P11310) | 0.02 | -0.011 | 0.069 | 0.001 | -0.062 | -0.051 | -0.031 | -0.046 | -0.023 | 0.67 (active)
4 | ABI1 isoform 9 (UniProt Q8IZP0) | -0.021 | 0.005 | -0.01 | 0.052 | -0.038 | -0.001 | -0.116 | 0.217 | -0.029 | -0.019
5 | ABCC5 (UniProt O15440) | -0.603 (active) | -0.001 | -0.034 | -0.067 | -0.136 | 0.145 | -0.137 | -0.022 | 0.013 | 0.018
6 | ABHD16A (UniProt O95870) | 0.074 | 0.012 | 0.026 | 0.141 | 0.002 | -0.059 | -0.001 | 0.019 | 0.021 | 0.051
7 | ALDH1L2 (UniProt Q3SY69) | -0.084 | -0.026 | 0.002 | -0.006 | -0.045 | 0.007 | -0.089 | -0.014 | -0.002 | 0.013
8 | ABCF3 (UniProt Q9NUQ8) | 0.013 | 0.037 | 0.03 | -0.079 | -0.099 | 0.044 | 0.015 | -0.059 | -0.006 | 0.033
9 | AK4 (UniProt P27144) | -0.068 | 0.018 | 0.11 | -0.057 | -0.024 | 0.023 | -0.036 | -0.002 | -0.016 | 0.05
10 | AIMP2 (UniProt Q13155) | -0.026 | 0.022 | 0.031 | -0.131 | -0.063 | -0.019 | -0.008 | -0.079 | 0.018 | 0.015
11 | AGPS (UniProt O00116) | 0.028 | 0.008 | -0.021 | 0.06 | 0.011 | 0.025 | -0.082 | 0.012 | -0.009 | -0.016
12 | ACTG1 (UniProt I3L4N8) | 0.131 | -0.062 | 0.218 | -0.208 | -0.006 | -0.384 | 0.94 | -0.091 | -0.002 | 0.001
13 | ALDH2 (UniProt P05091) | -0.083 | 0.011 | -0.012 | -0.012 | -0.017 | -0.011 | 0.007 | -0.009 | 0.012 | 0
14 | ARGLU1 (UniProt Q9NWB6) | -0.013 | 0.027 | -0.043 | 0.001 | 0.027 | -0.035 | 0.073 | -0.02 | 0.047 | -0.019
15 | AKAP8L (UniProt Q9ULX6) | -0.003 | 0.033 | -0.066 | -0.036 | -0.042 | 0.019 | -0.042 | -0.01 | 0.002 | 0.013
16 | AKT1 (UniProt P31749) | 0.071 | 0.011 | -0.023 | -0.019 | -0.026 | -0.031 | -0.068 | 0.055 | 0.055 | 0.051
17 | ACAT1 (UniProt P24752) | 0 | -0.016 | 0.006 | 0.033 | 0.019 | 0.003 | -0.038 | -0.006 | 0.011 | 0.007
18 | AK1 (UniProt P00568) | 0.01 | -0.036 | -0.012 | -0.027 | 0.021 | 0.017 | 0.332 (active) | -0.135 | -0.012 | -0.024
19 | ADRM1 (UniProt Q16186) | -0.01 | 0.033 | 0.031 | -0.026 | -0.036 | 0.008 | -0.024 | -0.027 | 0 | 0.002
20 | ALG13 (UniProt Q9NP73) | 0.014 | 0.015 | 0.054 | 0.041 | -0.041 | -0.016 | -0.14 | 0.086 | 0.023 | 0.017
21 | AMD1 (UniProt P17707) | 0.096 | -0.01 | 0.064 | 0.036 | -0.014 | 0.117 | -0.129 | 0.127 | 0.013 | -0.002
22 | ANKRD27 (UniProt Q96NW4) | -0.016 | 0.006 | 0.043 | 0.01 | -0.075 | 0.001 | -0.042 | -0.073 | 0.054 | -0.002
23 | ASNS (UniProt P08243) | -0.002 | -0.002 | 0.025 | -0.056 | -0.047 | 0.005 | 0.031 | -0.03 | 0.022 | 0.014
24 | ARHGEF2 (UniProt Q92974) | -0.006 | 0.013 | -0.002 | 0 | -0.026 | -0.021 | -0.02 | -0.003 | 0.009 | 0.027
25 | ADD1 isoform 4 (UniProt P35611) | 0.061 | -0.003 | -0.089 | 0.164 | 0.061 | -0.345 | -0.61 | 0.397 | 0.083 | –
26 | ACBD6 (UniProt Q9BR61) | 0.028 | 0.035 | -0.006 | -0.025 | -0.082 | 0.013 | -0.009 | 0.006 | -0.015 | 0.014
27 | AFF4 (UniProt Q9UHB7) | 0.157 | -0.012 | -0.072 | 0.001 | -0.019 | 0.023 | -0.133 | -0.04 | -0.009 | 0.002
28 | ACLY (UniProt P53396) | 0.017 | 0.01 | -0.003 | -0.035 | -0.031 | -0.003 | -0.049 | 0.026 | -0.007 | 0.016
29 | ASCC2 (UniProt Q9H1I8) | 0.037 | 0.069 | 0.025 | -0.054 | -0.024 | 0.007 | 0.051 | -0.103 | 0.04 | 0.027
30 | ANXA2 isoform 2 (UniProt P07355) | -0.03 | -0.004 | -0.021 | 0 | 0.017 | 0.033 | -0.003 | -0.02 | 0.013 | -0.012
